Compounds with a hit are over-represented: about 2.3% of the library has one in this group of screens.
Mcl1 Noxa PPI – disrupts binding of human Mcl-1 to Noxa peptide; actives 1.5% (n = 220,000); TR-FRET Mcl-1/Noxa peptide binding, 2 h; Q07820; inhibition, % at 21.7 µM; AID 1022;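 active means compounds that cut the protein-peptide binding signal by more than 50% relative to plate controls in a single-dose test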;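 further: His-tagged Mcl-1 with rhodamine Noxa BH3 peptide and terbium anti-His antibody; 0% = Mcl-1 plus Noxa peptide wells and 100% = peptide-only wells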
Target sequence (Q07820 whole entry, looked up): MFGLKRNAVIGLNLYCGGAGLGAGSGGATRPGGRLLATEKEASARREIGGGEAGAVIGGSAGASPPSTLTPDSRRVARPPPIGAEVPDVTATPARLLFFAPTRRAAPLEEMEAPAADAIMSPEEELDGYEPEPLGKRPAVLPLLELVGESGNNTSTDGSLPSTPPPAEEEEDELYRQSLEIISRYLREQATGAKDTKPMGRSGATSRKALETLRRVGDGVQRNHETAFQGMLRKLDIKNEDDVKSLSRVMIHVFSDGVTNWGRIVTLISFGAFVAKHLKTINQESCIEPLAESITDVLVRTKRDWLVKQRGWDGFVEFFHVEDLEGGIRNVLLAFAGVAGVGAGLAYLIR
Mcl1 Bid PPI – Mcl-1/Bid interaction inhibition | inhibition, % at 21.7 µM | actives 0.97% (n = 220,000) | Q07820 | AID 1021 | TR-FRET Mcl-1/Bid-Dy647 peptide binding, 1536-well;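 active means compounds that cut the binding signal by more than half at the single screening dose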;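 further: His-tagged Mcl-1 with europium anti-His antibody binding Bid BH3 peptide; 0% = Mcl-1 plus peptide wells and 100% = peptide-only wells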
GLD-1 TGE inh – GLD-1-TGE RNA interaction inhibition (C. elegans); purified GLD-1 + fluorescein TGE RNA, fluorescence polarization; actives 0.44% (n = 320,000); Q17339; inhibition, % at 5.96 µM;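 active means percent inhibition above a per-plate cutoff, the plate mean of test compounds plus 3 SD, cut at about 30% in these data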;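 further: 0% = DMSO wells with GLD-1 and probe and 100% = wells lacking GLD-1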
MCL1 BIM primary – inhibitors of human MCL1 binding to BIM-BH3 peptide. Q07820. GST-MCL1 / FITC-Bim-BH3 fluorescence polarization. inhibition, % at 10.9 µM. actives 0.68% (n = 320,000). AID 2057;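 active means inhibition above the mean inhibition of all tested compounds plus 3 SD, set per campaign, cut at about 40% in these data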;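 further: 0% = DMSO wells and 100% = unlabeled Bim-BH3 peptide control; higher means more loss of mP so more displacement of Bim peptide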
BCLXL inh – inhibitors of human Bcl-xL. Q07817. GST-Bcl-xL / FITC-Bim BH3 peptide fluorescence polarization. inhibition, % at 10.9 µM. actives 0.7% (n = 320,000). AID 2129;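 active means inhibition above the mean of all tested compounds plus 3 SD, cutoff set per campaign, cut at about 30% in these data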;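 further: 0% = DMSO wells and 100% = unlabeled Bim-BH3 peptide competitor; inhibitors lower millipolarization by displacing the labeled peptide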
Target sequence (Q07817 whole entry, looked up): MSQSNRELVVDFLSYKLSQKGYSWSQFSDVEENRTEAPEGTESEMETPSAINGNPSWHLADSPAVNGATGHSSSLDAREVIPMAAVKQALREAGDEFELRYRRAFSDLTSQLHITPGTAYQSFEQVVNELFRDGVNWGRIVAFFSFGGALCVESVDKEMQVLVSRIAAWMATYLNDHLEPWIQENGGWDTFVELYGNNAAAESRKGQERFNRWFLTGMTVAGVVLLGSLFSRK
Bim-Mcl-1 – inhibitors of Bim-Mcl-1 interaction, human; Q07820; Bead-based flow cytometry, Bim peptide-Mcl-1 binding; inhibition, % at 10 µM; actives 0.1% (n = 190,000); in the data active means inhibition above about 40%;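 further: 0% = no compound tracer wells and 100% = peptide blocker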
BCLXL inh confirm – counter-screen for MCL1 inhibitors: confirmation of human Bcl-xL inhibitors. shares compounds with MCL1 BIM primary. GST-Bcl-xL / FITC-Bim BH3 peptide FP binding. inhibition, % at 10.9 µM. actives 54% (n = 1,700). AID 2166;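 active means inhibition above a cutoff equal to the mean inhibition of all tested compounds plus 3 SD, cut at about 30% in these data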;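 further: 0% = DMSO wells and 100% = unlabeled Bim BH3 control peptide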
MCL1 BIM confirm – confirmation of human MCL1 and BIM-BH3 interaction inhibitors | shares compounds with MCL1 BIM primary | GST-MCL1 / FITC-Bim-BH3 fluorescence polarization | inhibition, % at 10.9 µM | actives 61% (n = 1,700);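 active means inhibition above the average of all tested compounds plus 3 SD, cut at about 40% in these data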;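 further: 0% = DMSO wells and 100% = unlabeled Bim-BH3 control peptide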
* hit, by the source's call.

What do the screens show for `O=C(c1cccc(-n2cccc2)c1)N1CCN(S(=O)(=O)c2ccccc2)CC1`?
GLD-1 TGE inh: 2; MCL1 BIM primary: 51*; BCLXL inh: 12; BCLXL inh confirm: 32*; MCL1 BIM confirm: 88*

How did Clc1ccc(Cl)c(OCCCCNCc2ccccc2)c1 do in these assays?
Mcl1 Noxa PPI: 28; Mcl1 Bid PPI: 35; GLD-1 TGE inh: 5; MCL1 BIM primary: 7; BCLXL inh: 4; Bim-Mcl-1: -2

How did COc1ccc(/C=C2\CCc3c2nc2ccccc2c3C(=O)O)cc1OC do in these assays?
Mcl1 Noxa PPI: 16; Mcl1 Bid PPI: -16; GLD-1 TGE inh: 117*; MCL1 BIM primary: 86*; BCLXL inh: 99*; BCLXL inh confirm: 17; MCL1 BIM confirm: 12

How did O=[N+]([O-])c1ccc(NC(=S)NCCc2ccccc2)cc1 do in these assays?
Mcl1 Noxa PPI: 37; Mcl1 Bid PPI: -23; GLD-1 TGE inh: 10; MCL1 BIM primary: -3; BCLXL inh: -1; Bim-Mcl-1: 3

Results for CC(C)(C)c1cc[n+](-c2[nH]c(=O)sc2/C=N/NC(=O)c2ccccc2[O-])cc1 ?
GLD-1 TGE inh: 70*; MCL1 BIM primary: 126*; BCLXL inh: 97*; BCLXL inh confirm: 84*; MCL1 BIM confirm: 129*

Results for COc1ccc(NC(=O)C2=CN3CCS(=O)(=O)N=C3C=C2)c(OC)c1 ?
GLD-1 TGE inh: 1; MCL1 BIM primary: -7; BCLXL inh: -3

What do the screens show for `COc1ccc(C(=O)Nc2ccc(NC(C)=O)cc2)cc1S(=O)(=O)N1CCCC1`?
GLD-1 TGE inh: 7; MCL1 BIM primary: -4; BCLXL inh: 4

What do the screens show for `COc1ccc(-c2noc(=O)n2CC(=O)N2CCC(Cc3ccccc3)CC2)cc1`?
Mcl1 Noxa PPI: -5; Mcl1 Bid PPI: -25; GLD-1 TGE inh: 7; MCL1 BIM primary: 9; BCLXL inh: 2; Bim-Mcl-1: -2

How did COc1ncnc2c1NC1=C(S2)C(=NCCC(=O)O)CC(C)(C)C1 do in these assays?
Mcl1 Noxa PPI: 25; Mcl1 Bid PPI: 9; GLD-1 TGE inh: 103*; MCL1 BIM primary: 162*; BCLXL inh: 144*; Bim-Mcl-1: -3; BCLXL inh confirm: 171*; MCL1 BIM confirm: 198*

Results for CSc1nnc(-c2ccco2)c(-c2ccco2)n1 ?
Mcl1 Noxa PPI: 78*; Mcl1 Bid PPI: 27; GLD-1 TGE inh: 5; MCL1 BIM primary: 42*; BCLXL inh: 24; Bim-Mcl-1: -1; BCLXL inh confirm: 26; MCL1 BIM confirm: 56*

Results for O=C(/C=C/c1ccco1)Nc1ccc2nc3n(c(=O)c2c1)CCCC3 ?
Mcl1 Noxa PPI: 19; Mcl1 Bid PPI: 2; GLD-1 TGE inh: -7; MCL1 BIM primary: -5; BCLXL inh: 2; Bim-Mcl-1: 0

Results for O=C(c1ccc(Cl)cc1)C1C2C(=O)N(c3ccccc3)C(=O)C2C2CCCN21 (stereo not given) ?
Mcl1 Noxa PPI: 7; Mcl1 Bid PPI: -81; Bim-Mcl-1: 1

What do the screens show for `Cc1ccc(C(=O)NCC(=O)NCC(=O)OCC(=O)c2ccc(Br)cc2)cc1`?
Mcl1 Noxa PPI: -17; Mcl1 Bid PPI: -40; GLD-1 TGE inh: 1; MCL1 BIM primary: 54*; BCLXL inh: 4; Bim-Mcl-1: 3; BCLXL inh confirm: 2; MCL1 BIM confirm: 2

How did Cc1nc(NC(=O)c2ccccc2)sc1-c1csc(Nc2ccc(Cl)cc2)n1 do in these assays?
Mcl1 Noxa PPI: -16; Mcl1 Bid PPI: -11; GLD-1 TGE inh: 0; MCL1 BIM primary: -1; BCLXL inh: 0; Bim-Mcl-1: -2

Results for Cc1occc1C(=O)N/N=C/C=C/c1ccc(N(C)C)cc1 ?
GLD-1 TGE inh: -18; MCL1 BIM primary: -16; BCLXL inh: -7

How did Cc1ccc(S(=O)(=O)c2ncccc2[N+](=O)[O-])cc1 do in these assays?
GLD-1 TGE inh: -15; MCL1 BIM primary: -17; BCLXL inh: -13

How did CSc1nnc(N2C(=O)C(O)=C(C(=O)c3ccco3)C2c2ccccc2)s1 (stereo not given) do in these assays?
GLD-1 TGE inh: 54*; MCL1 BIM primary: 53*; BCLXL inh: 54*; BCLXL inh confirm: 54*; MCL1 BIM confirm: 70*

What do the screens show for `Cc1cc[n+](-c2[nH]c(=O)sc2/C=N/NC([S-])=Nc2ccccc2)cc1`?
Mcl1 Noxa PPI: 10; Mcl1 Bid PPI: -64; GLD-1 TGE inh: 116*; MCL1 BIM primary: 164*; BCLXL inh: 139*; Bim-Mcl-1: -6; BCLXL inh confirm: 128*; MCL1 BIM confirm: 128*

Results for Cc1cc2nc3ccc(N(C)C)cc3nc2cc1N ?
GLD-1 TGE inh: 41*; MCL1 BIM primary: 126*; BCLXL inh: 120*; BCLXL inh confirm: 128*; MCL1 BIM confirm: 143*

Results for CCCCOc1[nH]c2nc(-c3ccco3)n(Cc3ccco3)c(=N)c2c1C#N ?
Mcl1 Noxa PPI: 6; Mcl1 Bid PPI: -12; GLD-1 TGE inh: 107*; MCL1 BIM primary: 163*; BCLXL inh: 140*; Bim-Mcl-1: -2; BCLXL inh confirm: 90*; MCL1 BIM confirm: 123*

How did c1ccc(C2Nc3cccc4cccc(c34)N2)cc1 do in these assays?
GLD-1 TGE inh: 13; MCL1 BIM primary: 52*; BCLXL inh: 39*; BCLXL inh confirm: 40*; MCL1 BIM confirm: 55*

What do the screens show for `NNC(=O)c1cc(O)c(O)c(O)c1`?
Mcl1 Noxa PPI: 73*; Mcl1 Bid PPI: -83; GLD-1 TGE inh: 4; MCL1 BIM primary: 54*; BCLXL inh: 25; Bim-Mcl-1: 8; BCLXL inh confirm: 34*; MCL1 BIM confirm: 46*

What do the screens show for `CCCSc1ccc([C@H]2N[C@@](C)(C(=O)OC)[C@H]3C(=O)N(C)C(=O)[C@@H]23)cc1OC`?
GLD-1 TGE inh: -6; MCL1 BIM primary: 2; BCLXL inh: 6

What do the screens show for `Cc1oc(/N=C/c2ccc(O)cc2O)c(C#N)c1C`?
Mcl1 Noxa PPI: 17; Mcl1 Bid PPI: -46; GLD-1 TGE inh: 53*; MCL1 BIM primary: 65*; BCLXL inh: 64*; Bim-Mcl-1: 0; BCLXL inh confirm: 57*; MCL1 BIM confirm: 65*
